According to PubChem BioAssay (EPA / NIEHS):
Inconclusive results are not listed. Calls of active or inactive are those of the source. How the source made its calls: active means hit-call score of the fitted dose curve at least 0.9, where 1 is the maximum; inconclusive means response in the unintended direction; inactive means score below 0.9.

These molecules were tested against human Peroxisome Proliferator-activated Receptor delta (PPARd), PPARD (gene 5467) (UniProt Q03181) (assay: ATG_PPARd_TRANS: Attagene TRANS-FACTORIAL HepG2 Assay for human Peroxisome Proliferator-activated Receptor delta (PPARd) (AID 2283002)).
human Peroxisome Proliferator-activated Receptor delta (PPARd), PPARD (gene 5467), sequence (Q03181 whole entry, looked up, the tested form may be a part): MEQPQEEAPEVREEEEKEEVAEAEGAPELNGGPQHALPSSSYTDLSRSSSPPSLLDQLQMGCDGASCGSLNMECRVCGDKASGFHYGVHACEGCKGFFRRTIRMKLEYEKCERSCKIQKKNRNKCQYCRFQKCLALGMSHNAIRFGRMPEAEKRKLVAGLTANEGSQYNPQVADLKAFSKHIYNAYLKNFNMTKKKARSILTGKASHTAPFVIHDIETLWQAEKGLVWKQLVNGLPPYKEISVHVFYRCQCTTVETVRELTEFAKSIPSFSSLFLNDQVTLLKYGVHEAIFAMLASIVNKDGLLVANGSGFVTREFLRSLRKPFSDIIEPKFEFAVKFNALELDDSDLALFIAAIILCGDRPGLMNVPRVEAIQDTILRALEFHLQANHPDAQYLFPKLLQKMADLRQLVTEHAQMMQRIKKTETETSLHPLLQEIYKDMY
Outline: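 Fluorescence from capillary electrophoresis of labelled RT-PCR reporter fragments gives the signal; DMSO sets baseline. Cells: HepG2 transiently carrying GAL4-UAS reporter units plus chimeric nuclear receptor-Gal4 proteins, exposed to chemicals for 24 h.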

outcome, inactive:
C=COCCOCCOCCOC=C, CC(O)C(C)O (stereo unspecified), Nc1cc(Cl)c(O)c(Cl)c1, CN(C)CCOCCN(C)C, CNCCCC12CCC(c3ccccc31)c1ccccc12, C=C[C@@H](C)CCC=C(C)C, O=S(=O)(O)c1ccc(O)c2ncccc12, CCC(C(=O)NC(N)=O)c1ccccc1 (stereo unspecified), c1cc(C(c2ccc(OCC3CO3)cc2)c2ccc(OCC3CO3)cc2)ccc1OCC1CO1 (stereo unspecified), CCCCCCCCCCCCN(CCCCCCCCCCCC)CCCCCCCCCCCC, c1ccc2[nH]ccc2c1, O=c1[nH]nnc2ccccc12, Clc1ccc(Cl)c(Cl)c1Cl, CCCCCCCCCCCCCOS(=O)(=O)O, CCC(O)CO (stereo unspecified), CCN(CC)c1ccc(C(=C2C=CC(=[N+](CC)CC)C=C2)c2ccc(S(=O)(=O)O)cc2S(=O)(=O)[O-])cc1, COCCOCCOCCOCCOCCO, O=C(Oc1ccccc1)c1ccc(O)cc1

These molecules were tested against Peroxisome proliferator-activated receptor gamma (Homo sapiens) (UniProt P37231) (assay: ATG_PPARg_TRANS: Attagene TRANS-FACTORIAL HepG2 Assay for human Peroxisome Proliferator-activated Receptor-gamma (PPARg) (AID 2283007)).
Peroxisome proliferator-activated receptor gamma (Homo sapiens), sequence (P37231 whole entry, looked up): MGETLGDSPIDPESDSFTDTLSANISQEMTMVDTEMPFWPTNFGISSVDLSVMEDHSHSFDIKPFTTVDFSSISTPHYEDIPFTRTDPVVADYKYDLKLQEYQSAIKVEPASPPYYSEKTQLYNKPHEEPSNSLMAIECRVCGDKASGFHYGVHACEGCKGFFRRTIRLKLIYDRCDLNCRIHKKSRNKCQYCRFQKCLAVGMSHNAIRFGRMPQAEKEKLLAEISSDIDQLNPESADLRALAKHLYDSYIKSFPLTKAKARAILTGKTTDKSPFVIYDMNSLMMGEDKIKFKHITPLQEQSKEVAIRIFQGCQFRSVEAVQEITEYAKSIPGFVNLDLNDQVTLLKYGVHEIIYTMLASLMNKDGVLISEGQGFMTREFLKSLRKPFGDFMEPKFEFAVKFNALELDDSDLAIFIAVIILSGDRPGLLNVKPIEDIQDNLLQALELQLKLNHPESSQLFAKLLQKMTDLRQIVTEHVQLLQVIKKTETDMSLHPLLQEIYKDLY
Outline: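 Multiplexed reporter transcription units in HepG2, 24 h dosing, reporter transcripts quantified by fluorescent RT-PCR and capillary electrophoresis. Increase over DMSO scored.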

AC50, active:
Nc1cc(Cl)c(O)c(Cl)c1 30 µM, CCCCCC=CCC(=O)OC 75.4 µM, COCCCOc1ccnc(CS(=O)c2nc3ccccc3[nH]2)c1C (stereo unspecified) 31.3 µM, C=C(C)C(=O)Nc1ccc(Cl)c(Cl)c1 18.4 µM, CC(CN1c2ccccc2Sc2ccccc21)N(C)C (stereo unspecified) 47.8 µM

outcome, inactive:
CCCc1ccccc1O, CCC(C)CCCC(C)(C)O (stereo unspecified), CC(C)(C#N)c1cc(Cn2cncn2)cc(C(C)(C)C#N)c1, C=CC(=O)NCOCC(C)C, c1ccc2[nH]ccc2c1, CCN(CC)CCOC(=O)c1ccc(N)cc1, O=C1O[C@@H]2[C@@H](O)[C@H](O)O[C@@H]2[C@H]1O, C/C=C(\C)C(=O)OCc1ccccc1, CCc1ccc(C=O)cc1, O=C(Oc1ccccc1)c1ccc(O)cc1, Cc1cccc(C)c1C, CCCCc1ccc(N)cc1, NC(N)=NC(=O)c1nc(Cl)c(N)nc1N, CCCC(C)C=O (stereo unspecified)

The molecules below were run against Nuclear receptor subfamily 1 group I member 2 (Homo sapiens) (UniProt O75469) (assay: ATG_PXR_TRANS: Attagene TRANS-FACTORIAL HepG2 Assay for human Pregnane X Receptor (PXR) (AID 2283008)).
Nuclear receptor subfamily 1 group I member 2 (Homo sapiens), sequence (O75469 whole entry, looked up, the tested form may be a part): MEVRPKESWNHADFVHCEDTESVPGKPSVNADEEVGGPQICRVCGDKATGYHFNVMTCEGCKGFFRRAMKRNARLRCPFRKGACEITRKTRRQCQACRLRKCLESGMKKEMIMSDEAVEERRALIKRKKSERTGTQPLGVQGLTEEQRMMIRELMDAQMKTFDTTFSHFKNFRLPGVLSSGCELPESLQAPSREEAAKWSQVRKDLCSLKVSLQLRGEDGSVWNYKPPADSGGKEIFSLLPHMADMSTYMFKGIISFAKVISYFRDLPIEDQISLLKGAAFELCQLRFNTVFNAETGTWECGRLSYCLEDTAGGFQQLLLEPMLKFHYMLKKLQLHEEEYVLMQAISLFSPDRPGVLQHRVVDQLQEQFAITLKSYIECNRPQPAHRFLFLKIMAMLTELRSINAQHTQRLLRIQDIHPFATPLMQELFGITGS
Outline: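 Trans-factorial format: exogenous NR-Gal4 fusion activity, not endogenous factor, in transfected human HepG2 liver cells. After 24 h dosing, RNA isolated, reverse-transcribed, amplified and resolved by capillary electrophoresis; induction scored versus DMSO.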

outcome, inactive:
C=COCCOCCOCCOC=C, CC(O)C(C)O (stereo unspecified), Nc1cc(Cl)c(O)c(Cl)c1, CN(C)CCOCCN(C)C, O=C(O)Cc1cccc2ccccc12, CNCCCC12CCC(c3ccccc31)c1ccccc12, CCCc1ccccc1O, C=C[C@@H](C)CCC=C(C)C, O=S(=O)(O)c1ccc(O)c2ncccc12, CCC(C(=O)NC(N)=O)c1ccccc1 (stereo unspecified), c1cc(C(c2ccc(OCC3CO3)cc2)c2ccc(OCC3CO3)cc2)ccc1OCC1CO1 (stereo unspecified), CCCCCC=CCC(=O)OC, CCC(C)CCCC(C)(C)O (stereo unspecified), CC(C)(C#N)c1cc(Cn2cncn2)cc(C(C)(C)C#N)c1, C=CC(=O)NCOCC(C)C, CCCCCCCCCCCCN(CCCCCCCCCCCC)CCCCCCCCCCCC, CC1CCC2CC1C2(C)C (stereo unspecified), c1ccc2[nH]ccc2c1, O=c1[nH]nnc2ccccc12, Clc1ccc(Cl)c(Cl)c1Cl, CCCCCCCCCCCCCOS(=O)(=O)O, O=C1O[C@@H]2[C@@H](O)[C@H](O)O[C@@H]2[C@H]1O, C/C=C(\C)C(=O)OCc1ccccc1, CCC(O)CO (stereo unspecified), CCN(CC)c1ccc(C(=C2C=CC(=[N+](CC)CC)C=C2)c2ccc(S(=O)(=O)O)cc2S(=O)(=O)[O-])cc1, CCc1ccc(C=O)cc1, O=C(Oc1ccccc1)c1ccc(O)cc1, CCCCc1ccc(N)cc1, NC(N)=NC(=O)c1nc(Cl)c(N)nc1N, CCCC(C)C=O (stereo unspecified), O=C(O)CCCCC1CCSS1 (stereo unspecified)

AC50, active:
COCCCOc1ccnc(CS(=O)c2nc3ccccc3[nH]2)c1C (stereo unspecified) 4.77 µM, C=C(C)C(=O)Nc1ccc(Cl)c(Cl)c1 7.08 µM, CC(CN1c2ccccc2Sc2ccccc21)N(C)C (stereo unspecified) 6.83 µM

The molecules below were run against human Retinoic Acid Receptor gamma (RARg), RARG (gene 5916) (UniProt P13631) (assay: ATG_RARg_TRANS: Attagene TRANS-FACTORIAL HepG2 Assay for human Retinoic Acid Receptor gamma (RARg) (AID 2283009)).
human Retinoic Acid Receptor gamma (RARg), RARG (gene 5916), sequence (P13631 whole entry, looked up, the tested form may be a part): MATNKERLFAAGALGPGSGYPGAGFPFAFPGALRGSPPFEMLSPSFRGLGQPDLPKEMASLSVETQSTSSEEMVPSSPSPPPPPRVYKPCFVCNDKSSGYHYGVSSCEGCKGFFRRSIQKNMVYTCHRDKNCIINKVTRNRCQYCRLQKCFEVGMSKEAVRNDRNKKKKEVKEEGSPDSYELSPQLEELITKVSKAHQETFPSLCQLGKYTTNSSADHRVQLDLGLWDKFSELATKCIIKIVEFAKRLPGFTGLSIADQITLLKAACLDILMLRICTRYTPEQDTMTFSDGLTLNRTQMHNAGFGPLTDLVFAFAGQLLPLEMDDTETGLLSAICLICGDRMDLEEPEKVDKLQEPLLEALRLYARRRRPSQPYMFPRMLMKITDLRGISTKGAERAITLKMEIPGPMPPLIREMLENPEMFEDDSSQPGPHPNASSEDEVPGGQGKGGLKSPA
Outline: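 Transactivation of exogenous RARg-Gal4 fusion measured as reporter transcript induction after 24 h in transfected HepG2 cells. RNA reverse-transcribed, amplified, fluorescently labeled and resolved by capillary electrophoresis; increase relative to DMSO.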

outcome, inactive:
CCC(C)CCCC(C)(C)O (stereo unspecified), COCCCOc1ccnc(CS(=O)c2nc3ccccc3[nH]2)c1C (stereo unspecified), O=C(O)CCCCCCCC(=O)O, CC(CN1c2ccccc2Sc2ccccc21)N(C)C (stereo unspecified)

What follows are molecules tested against human RAR-related Orphan Receptor beta (RORb), RORB (gene 6096) (UniProt Q92753) (assay: ATG_RORb_TRANS: Attagene TRANS-FACTORIAL HepG2 Assay for human RAR-related Orphan Receptor beta (RORb) (AID 2283010)).
human RAR-related Orphan Receptor beta (RORb), RORB (gene 6096), sequence (Q92753 whole entry, looked up, the tested form may be a part): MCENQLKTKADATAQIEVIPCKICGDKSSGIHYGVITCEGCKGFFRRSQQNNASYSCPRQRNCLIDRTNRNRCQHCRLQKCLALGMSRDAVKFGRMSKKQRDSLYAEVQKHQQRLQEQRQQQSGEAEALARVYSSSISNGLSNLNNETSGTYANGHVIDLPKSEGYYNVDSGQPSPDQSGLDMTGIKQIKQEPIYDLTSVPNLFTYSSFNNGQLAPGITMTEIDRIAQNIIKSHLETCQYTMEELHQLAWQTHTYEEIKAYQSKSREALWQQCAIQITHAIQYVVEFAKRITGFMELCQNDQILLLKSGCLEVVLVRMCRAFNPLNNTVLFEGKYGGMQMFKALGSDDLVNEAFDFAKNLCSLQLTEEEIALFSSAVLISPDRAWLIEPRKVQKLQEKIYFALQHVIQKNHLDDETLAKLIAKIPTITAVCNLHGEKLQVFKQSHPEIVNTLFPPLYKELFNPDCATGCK
Outline: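 Read-out is reporter mRNA induction, quantified by RT-PCR with fluorescent capillary electrophoresis, 24 h post-dose in transiently transfected HepG2 expressing exogenous NR-Gal4 chimera. Activity fitted upward versus DMSO.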

outcome, inactive:
CC(O)C(C)O (stereo unspecified), Nc1cc(Cl)c(O)c(Cl)c1, C=C[C@@H](C)CCC=C(C)C, O=S(=O)(O)c1ccc(O)c2ncccc12, CCCCCC=CCC(=O)OC, CCC(C)CCCC(C)(C)O (stereo unspecified), C=C(C)C(=O)Nc1ccc(Cl)c(Cl)c1, c1ccc2[nH]ccc2c1, CCN(CC)CCOC(=O)c1ccc(N)cc1, CCN(CC)c1ccc(C(=C2C=CC(=[N+](CC)CC)C=C2)c2ccc(S(=O)(=O)O)cc2S(=O)(=O)[O-])cc1, COCCOCCOCCOCCOCCO, O=C(Oc1ccccc1)c1ccc(O)cc1, Cc1cccc(C)c1C, CCCCc1ccc(N)cc1, NC(N)=NC(=O)c1nc(Cl)c(N)nc1N, CCCC(C)C=O (stereo unspecified)
